Reference: PubChem BioAssay (NCI)
Compounds without any hit were thinned out: in the full panel of roughly 79,000, 15% have a hit. Values without a mark were called inactive. Activity calls are given as the source filed them. Rule as the data show it: active = growth inhibition above about 70%; inactive = the rest.

Assays:
[1] = NCI Yeast Anticancer Drug Screen. Data for the rad50 strain (AID 155);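 also: 0% = growth of vehicle-only cultures of the same strain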; conditions: S. cerevisiae rad50 strain growth inhibition, hits give high values
In short: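 Growth of the mutant yeast was measured after compound exposure and referenced to vehicle-treated cultures.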

[2] = NCI Yeast Anticancer Drug Screen. Data for the mec2-1 strain (AID 157); conditions: S. cerevisiae mec2-1 strain, hits give high values
In short: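 Cells of the genetically defined mec2-1 yeast strain are incubated with test compound. Inhibition of growth is calculated against vehicle-treated controls.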

[3] = NCI Yeast Anticancer Drug Screen. Data for the sgs1 mgt1 strain (AID 161);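 also: 0% = growth of cultures given vehicle only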; conditions: S. cerevisiae sgs1 mgt1 strain, hits give high values
In short: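 Inhibition of yeast growth, normalised to vehicle-treated controls, is reported for a strain bearing genetic alterations in DNA damage repair.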

[4] = NCI Yeast Anticancer Drug Screen. Data for the cln2 rad14 strain (AID 165);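 also: 0% = growth equal to vehicle treated cultures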; conditions: S. cerevisiae cln2 rad14 strain, hits give high values
In short: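 The screen exposed genetically defined yeast (cln2 rad14) to test compounds and scored growth inhibition relative to vehicle-treated controls.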

[5] = NCI Yeast Anticancer Drug Screen. Data for the bub3 strain (AID 167); conditions: S. cerevisiae bub3 mutant strain, hits give high values
In short: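 Whole-cell yeast assay. The mutant strain was incubated with compounds, and growth inhibition was determined by comparison with vehicle-treated cells.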

[6] = NCI Yeast Anticancer Drug Screen. Data for the mlh1 rad18 strain (AID 175); conditions: S. cerevisiae mlh1 rad18 strain growth inhibition, hits give high values
In short: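 Compound-treated yeast growth, normalised to vehicle controls. Strain bears defined DNA repair mutations.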

[7] = at 5.0 µM (retest, dose inferred, filed as 0.5)
[8] = at 50.0 µM (retest, dose inferred, filed as 5.0)

Q: What does the source list for `Cc1ccc(S(=O)(=O)Oc2ccc(C(C)(C)C)cc2Cl)cc1`?
A: growth inhibition [1, 7]: -8%; growth inhibition [1, 8]: -11%; growth inhibition ([1]; at 50.0 µM): -5.5%; growth inhibition [2, 7]: -22%; growth inhibition [2, 8]: -25%; growth inhibition ([2]; at 50.0 µM): 2%; growth inhibition [3, 7]: 11%; growth inhibition [3, 8]: 3%; growth inhibition ([3]; at 50.0 µM): 9.35%; growth inhibition [4, 7]: -3%; growth inhibition [4, 8]: -3%; growth inhibition ([4]; at 50.0 µM): -7.7%; growth inhibition [5, 7]: 1%; growth inhibition [5, 8]: -1%; growth inhibition ([5]; at 50.0 µM): 11.4%; growth inhibition [6, 7]: 20%; growth inhibition [6, 8]: 0%; growth inhibition ([6]; at 50.0 µM): 14.4%

Q: What does the source list for `COc1ccc(/C=C2/C(=O)N(C(=O)c3ccccc3O)N=C2C)cc1OC`?
A: growth inhibition [1, 7]: 13%; growth inhibition [1, 8]: 69%; growth inhibition ([1]; at 50.0 µM): 66.7%; growth inhibition [2, 7]: -1%; growth inhibition [2, 8]: 59%; growth inhibition ([2]; at 50.0 µM): 52.9%; growth inhibition [3, 7]: 7%; growth inhibition [3, 8]: 61%; growth inhibition ([3]; at 50.0 µM): 47.4%; growth inhibition [4, 7]: 22%; growth inhibition [4, 8]: 62%; growth inhibition ([4]; at 50.0 µM): 56.5%; growth inhibition [5, 7]: 17%; growth inhibition [5, 8]: 81% (active); growth inhibition ([5]; at 50.0 µM): 76.5% (active); growth inhibition [6, 7]: 15%; growth inhibition [6, 8]: 79% (active); growth inhibition ([6]; at 50.0 µM): 54.6%

Q: For `CC12CCC3c4cc(O)ccc4CCC3C1CCC2O` (configuration not stated), which growth inhibition [1, 7] is on record?
A: 4%

Q: What about the growth inhibition [1, 8] of the same compound?
A: 54%

Q: What about the growth inhibition ([1]; at 50.0 µM) of the same compound?
A: 50.2%

Q: And the growth inhibition [2, 7]?
A: -4%

Q: What about the growth inhibition [2, 8] of the same compound?
A: 51%

Q: What about the growth inhibition ([2]; at 50.0 µM) of the same compound?
A: 26.5%

Q: And the growth inhibition [3, 7]?
A: 1%

Q: And the growth inhibition [3, 8]?
A: 81% (active)

Q: And the growth inhibition ([3]; at 50.0 µM)?
A: 58.2%

Q: What about the growth inhibition [4, 7] of the same compound?
A: -6%

Q: What about the growth inhibition [4, 8] of the same compound?
A: 41%

Q: And the growth inhibition ([4]; at 50.0 µM)?
A: 24.8%

Q: And the growth inhibition [5, 7]?
A: -1%

Q: What about the growth inhibition [5, 8] of the same compound?
A: 54%

Q: What about the growth inhibition ([5]; at 50.0 µM) of the same compound?
A: 55.4%

Q: What about the growth inhibition [6, 7] of the same compound?
A: 4%

Q: What about the growth inhibition [6, 8] of the same compound?
A: 67%

Q: And the growth inhibition ([6]; at 50.0 µM)?
A: 37%

Q: What does the source list for `O=Nc1ccc(O)c(/C=N/O)c1`?
A: growth inhibition [1, 7]: 19%; growth inhibition [1, 8]: 94% (active); growth inhibition ([1]; at 50.0 µM): 87.3% (active); growth inhibition [2, 7]: 11%; growth inhibition [2, 8]: 96% (active); growth inhibition ([2]; at 50.0 µM): 91% (active); growth inhibition [3, 7]: 6%; growth inhibition [3, 8]: 90% (active); growth inhibition ([3]; at 50.0 µM): 92.1% (active); growth inhibition [4, 7]: 24%; growth inhibition [4, 8]: 95% (active); growth inhibition ([4]; at 50.0 µM): 83.8% (active); growth inhibition [5, 7]: 1%; growth inhibition [5, 8]: 99% (active); growth inhibition ([5]; at 50.0 µM): 90% (active); growth inhibition [6, 7]: 1%; growth inhibition [6, 8]: 97% (active); growth inhibition ([6]; at 50.0 µM): 88.9% (active)

Q: For `CCN(CC)CCNc1cc(C)nc2c1ccc1c2ccc2c(NCCN(CC)CC)cc(C)nc21`, which growth inhibition [1, 7] is on record?
A: -3%

Q: And the growth inhibition [1, 8]?
A: 96% (active)

Q: What about the growth inhibition ([1]; at 50.0 µM) of the same compound?
A: 62.3%

Q: And the growth inhibition [2, 7]?
A: 18%

Q: What about the growth inhibition [2, 8] of the same compound?
A: 98% (active)

Q: What about the growth inhibition ([2]; at 50.0 µM) of the same compound?
A: 98% (active)

Q: And the growth inhibition [3, 7]?
A: -3%

Q: What about the growth inhibition [3, 8] of the same compound?
A: 96% (active)

Q: And the growth inhibition ([3]; at 50.0 µM)?
A: 54.5%

Q: What about the growth inhibition [4, 7] of the same compound?
A: -16%

Q: And the growth inhibition [4, 8]?
A: 95% (active)

Q: And the growth inhibition ([4]; at 50.0 µM)?
A: 93% (active)

Q: And the growth inhibition [5, 7]?
A: -2%

Q: And the growth inhibition [5, 8]?
A: 90% (active)

Q: What about the growth inhibition ([5]; at 50.0 µM) of the same compound?
A: 96% (active)

Q: What about the growth inhibition [6, 7] of the same compound?
A: -3%

Q: And the growth inhibition [6, 8]?
A: 97% (active)

Q: And the growth inhibition ([6]; at 50.0 µM)?
A: 96.4% (active)

Q: For `NCCCC(=O)NC(Cc1cnc[nH]1)C(=O)O` (configuration not stated), which growth inhibition [1, 7] is on record?
A: 0%

Q: What about the growth inhibition [1, 8] of the same compound?
A: -5%

Q: What about the growth inhibition ([1]; at 50.0 µM) of the same compound?
A: -1.3%

Q: And the growth inhibition [2, 7]?
A: -6%

Q: And the growth inhibition [2, 8]?
A: -4%

Q: What about the growth inhibition ([2]; at 50.0 µM) of the same compound?
A: 29.4%

Q: And the growth inhibition [3, 7]?
A: 1%

Q: What about the growth inhibition [3, 8] of the same compound?
A: -11%

Q: And the growth inhibition ([3]; at 50.0 µM)?
A: 11.8%

Q: And the growth inhibition [4, 7]?
A: 1%

Q: And the growth inhibition [4, 8]?
A: -2%

Q: What about the growth inhibition ([4]; at 50.0 µM) of the same compound?
A: 32.5%

Q: And the growth inhibition [5, 7]?
A: -4%

Q: And the growth inhibition [5, 8]?
A: -1%

Q: And the growth inhibition ([5]; at 50.0 µM)?
A: 2.75%

Q: And the growth inhibition [6, 7]?
A: -11%

Q: And the growth inhibition [6, 8]?
A: -37%

Q: What about the growth inhibition ([6]; at 50.0 µM) of the same compound?
A: -6.45%

Q: Which growth inhibition [1, 7] does the source give for `O=C1OC(=O)c2cc([N+](=O)[O-])cc3cccc1c23` here?
A: 3%

Q: And the growth inhibition [1, 8]?
A: 97% (active)

Q: And the growth inhibition ([1]; at 50.0 µM)?
A: 22.9%

Q: And the growth inhibition [2, 7]?
A: 13%

Q: What about the growth inhibition [2, 8] of the same compound?
A: 99% (active)

Q: And the growth inhibition ([2]; at 50.0 µM)?
A: 36.2%

Q: And the growth inhibition [3, 7]?
A: 3%

Q: What about the growth inhibition [3, 8] of the same compound?
A: 99% (active)

Q: And the growth inhibition ([3]; at 50.0 µM)?
A: 29.2%

Q: And the growth inhibition [4, 7]?
A: 22%

Q: What about the growth inhibition [4, 8] of the same compound?
A: 98% (active)

Q: What about the growth inhibition ([4]; at 50.0 µM) of the same compound?
A: 36.6%

Q: What about the growth inhibition [5, 7] of the same compound?
A: 21%

Q: And the growth inhibition [5, 8]?
A: 99% (active)

Q: And the growth inhibition ([5]; at 50.0 µM)?
A: 47.5%

Q: And the growth inhibition [6, 7]?
A: 8%

Q: And the growth inhibition [6, 8]?
A: 99% (active)

Q: And the growth inhibition ([6]; at 50.0 µM)?
A: 76.7% (active)

Q: What does the source list for `N#C/C(=C1C=C/C(=N/O)c2ccccc2/1)c1ccc(Cl)cc1`?
A: growth inhibition [1, 7]: 11%; growth inhibition [1, 8]: 17%; growth inhibition ([1]; at 50.0 µM): 56%; growth inhibition [2, 7]: -6%; growth inhibition [2, 8]: 26%; growth inhibition ([2]; at 50.0 µM): 77.3% (active); growth inhibition [3, 7]: 1%; growth inhibition [3, 8]: 1%; growth inhibition ([3]; at 50.0 µM): 60.8%; growth inhibition [4, 7]: -1%; growth inhibition [4, 8]: 6%; growth inhibition ([4]; at 50.0 µM): 41.1%; growth inhibition [5, 7]: -4%; growth inhibition [5, 8]: 61%; growth inhibition ([5]; at 50.0 µM): 34.5%; growth inhibition [6, 7]: -9%; growth inhibition [6, 8]: 28%; growth inhibition ([6]; at 50.0 µM): 72.6% (active)

Q: With `COc1ccc(OC(=O)c2ccccc2)c2c1C(=O)C=CC2=O` as the compound, how does the growth inhibition [1, 7] read?
A: 5%

Q: And the growth inhibition [1, 8]?
A: 38%

Q: And the growth inhibition ([1]; at 50.0 µM)?
A: 92.7% (active)

Q: And the growth inhibition [2, 7]?
A: 10%

Q: And the growth inhibition [2, 8]?
A: 38%

Q: What about the growth inhibition ([2]; at 50.0 µM) of the same compound?
A: 84.2% (active)

Q: What about the growth inhibition [3, 7] of the same compound?
A: -38%

Q: And the growth inhibition [3, 8]?
A: 21%

Q: What about the growth inhibition ([3]; at 50.0 µM) of the same compound?
A: 90.2% (active)

Q: What about the growth inhibition [4, 7] of the same compound?
A: 0%

Q: What about the growth inhibition [4, 8] of the same compound?
A: 18%

Q: What about the growth inhibition ([4]; at 50.0 µM) of the same compound?
A: 51.5%

Q: And the growth inhibition [5, 7]?
A: -1%

Q: What about the growth inhibition [5, 8] of the same compound?
A: 24%

Q: What about the growth inhibition ([5]; at 50.0 µM) of the same compound?
A: 76.8% (active)

Q: And the growth inhibition [6, 7]?
A: 9%

Q: What about the growth inhibition [6, 8] of the same compound?
A: 24%

Q: What about the growth inhibition ([6]; at 50.0 µM) of the same compound?
A: 67.8%
